Measured values reported in the supplement of paper PMC10849652.
Of roughly 8,800 targets only a part is listed; those with a hit were picked by preference. About 0.5% of all pairs of compound and target were hits.

Compound: Cn1cc(-c2ccc3c(c2)CCN3C(=O)Cc2cccc(C(F)(F)F)c2)c2c(N)ncnc21
Test: log2 fold change, soluble protein after heating vs DMSO (PISA); higher = thermal stabilisation; K562 lysate, 10 uM; active = over 0.2 and 3.5 SD of the protein, either way, in both replicates (recomputed)
Outline: (§1)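 Quantification was by TMTpro 16plex LC-MS/MS with equalised channel sums, applied to the supernatant after 21,000xg for 90 min. Samples were crude K562 extract at 1 mg/mL protein in PBS pH 7.4 with 1 mM MgCl2, treated with 10 μM compound for 30 min, heated for 3 min across 48°C-58°C, pooled and brought to 0.5% NP-40 at 4°C. Values are log-two fold changes in thermal stability relative to solvent controls, from duplicates.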

UniProt Q8TBC3, sequence (Q8TBC3 whole entry, looked up): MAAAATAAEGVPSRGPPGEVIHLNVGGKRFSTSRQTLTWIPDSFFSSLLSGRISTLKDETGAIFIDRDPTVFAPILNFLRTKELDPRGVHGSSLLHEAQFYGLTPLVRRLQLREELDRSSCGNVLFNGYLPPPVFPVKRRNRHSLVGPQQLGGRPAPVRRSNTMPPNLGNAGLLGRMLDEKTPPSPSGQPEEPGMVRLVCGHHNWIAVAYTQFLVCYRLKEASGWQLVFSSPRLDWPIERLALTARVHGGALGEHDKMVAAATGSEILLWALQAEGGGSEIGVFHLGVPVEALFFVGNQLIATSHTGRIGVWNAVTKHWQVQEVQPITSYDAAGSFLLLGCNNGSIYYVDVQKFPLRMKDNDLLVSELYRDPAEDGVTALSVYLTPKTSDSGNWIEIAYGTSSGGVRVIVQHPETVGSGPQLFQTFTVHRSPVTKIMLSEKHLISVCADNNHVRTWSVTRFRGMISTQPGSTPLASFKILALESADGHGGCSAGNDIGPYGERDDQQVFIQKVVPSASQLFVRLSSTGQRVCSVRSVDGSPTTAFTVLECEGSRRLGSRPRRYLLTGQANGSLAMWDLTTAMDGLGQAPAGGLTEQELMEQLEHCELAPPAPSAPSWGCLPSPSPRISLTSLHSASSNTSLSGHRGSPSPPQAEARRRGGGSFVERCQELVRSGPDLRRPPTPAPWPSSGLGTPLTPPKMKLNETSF
UniProt O95793, sequence (O95793 whole entry, looked up): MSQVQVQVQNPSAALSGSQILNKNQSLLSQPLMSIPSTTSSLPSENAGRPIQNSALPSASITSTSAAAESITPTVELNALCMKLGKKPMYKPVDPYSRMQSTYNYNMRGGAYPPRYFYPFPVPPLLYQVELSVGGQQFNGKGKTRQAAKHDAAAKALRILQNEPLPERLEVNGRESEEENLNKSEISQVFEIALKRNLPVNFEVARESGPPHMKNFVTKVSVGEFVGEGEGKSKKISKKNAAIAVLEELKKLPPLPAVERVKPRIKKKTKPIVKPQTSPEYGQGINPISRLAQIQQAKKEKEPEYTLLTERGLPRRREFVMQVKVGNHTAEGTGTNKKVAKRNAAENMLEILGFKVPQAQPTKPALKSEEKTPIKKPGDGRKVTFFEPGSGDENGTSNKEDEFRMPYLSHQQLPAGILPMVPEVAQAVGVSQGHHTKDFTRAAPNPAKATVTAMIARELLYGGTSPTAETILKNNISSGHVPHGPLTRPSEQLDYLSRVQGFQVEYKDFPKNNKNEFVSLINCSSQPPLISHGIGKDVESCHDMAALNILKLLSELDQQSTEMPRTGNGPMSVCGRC
UniProt P31947, sequence (P31947 whole entry, looked up): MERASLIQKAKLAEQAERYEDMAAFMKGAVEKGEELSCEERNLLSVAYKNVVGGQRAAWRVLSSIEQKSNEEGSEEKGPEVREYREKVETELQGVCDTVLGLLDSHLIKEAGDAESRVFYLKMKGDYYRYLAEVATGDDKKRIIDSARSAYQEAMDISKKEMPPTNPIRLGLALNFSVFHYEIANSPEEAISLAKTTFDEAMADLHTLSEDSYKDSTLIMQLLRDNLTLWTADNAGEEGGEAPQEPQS
UniProt Q86US8, sequence (Q86US8 whole entry, looked up): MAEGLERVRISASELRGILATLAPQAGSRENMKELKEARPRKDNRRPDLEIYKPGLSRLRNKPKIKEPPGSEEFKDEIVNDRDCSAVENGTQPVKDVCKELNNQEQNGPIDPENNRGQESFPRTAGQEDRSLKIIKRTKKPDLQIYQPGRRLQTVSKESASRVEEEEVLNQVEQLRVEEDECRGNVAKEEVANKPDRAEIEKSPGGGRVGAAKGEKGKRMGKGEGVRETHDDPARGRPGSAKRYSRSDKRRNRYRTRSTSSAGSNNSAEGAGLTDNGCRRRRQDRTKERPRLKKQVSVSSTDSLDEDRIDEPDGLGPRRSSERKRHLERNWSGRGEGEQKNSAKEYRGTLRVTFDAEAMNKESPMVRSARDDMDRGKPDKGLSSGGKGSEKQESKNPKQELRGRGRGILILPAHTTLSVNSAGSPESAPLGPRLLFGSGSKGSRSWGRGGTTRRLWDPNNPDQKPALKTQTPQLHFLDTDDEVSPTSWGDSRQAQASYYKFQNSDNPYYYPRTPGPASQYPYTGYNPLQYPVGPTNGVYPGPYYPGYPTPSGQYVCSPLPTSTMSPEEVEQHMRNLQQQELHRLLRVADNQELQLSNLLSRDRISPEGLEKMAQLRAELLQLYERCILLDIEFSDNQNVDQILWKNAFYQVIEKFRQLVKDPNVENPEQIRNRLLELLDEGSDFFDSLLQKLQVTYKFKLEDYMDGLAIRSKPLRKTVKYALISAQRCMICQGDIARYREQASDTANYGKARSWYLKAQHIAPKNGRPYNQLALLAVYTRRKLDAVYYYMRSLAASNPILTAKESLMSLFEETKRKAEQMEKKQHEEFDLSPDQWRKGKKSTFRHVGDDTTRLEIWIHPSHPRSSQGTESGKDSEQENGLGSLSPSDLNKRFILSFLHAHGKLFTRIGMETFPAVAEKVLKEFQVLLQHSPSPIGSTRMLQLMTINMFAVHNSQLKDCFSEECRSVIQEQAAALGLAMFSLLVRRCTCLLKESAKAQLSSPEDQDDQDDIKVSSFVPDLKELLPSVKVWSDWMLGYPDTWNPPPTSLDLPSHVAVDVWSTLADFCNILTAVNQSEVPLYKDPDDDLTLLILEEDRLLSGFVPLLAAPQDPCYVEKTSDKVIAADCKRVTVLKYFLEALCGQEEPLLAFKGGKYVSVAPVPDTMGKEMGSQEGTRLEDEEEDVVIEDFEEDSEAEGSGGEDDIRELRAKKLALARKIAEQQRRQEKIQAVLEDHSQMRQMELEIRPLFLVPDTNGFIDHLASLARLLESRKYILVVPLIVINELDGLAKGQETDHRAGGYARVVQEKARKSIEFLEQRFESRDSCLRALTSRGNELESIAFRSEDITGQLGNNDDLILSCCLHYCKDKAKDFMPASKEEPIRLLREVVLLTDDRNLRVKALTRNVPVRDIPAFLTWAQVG
UniProt Q9BWW4, sequence (Q9BWW4 whole entry, looked up): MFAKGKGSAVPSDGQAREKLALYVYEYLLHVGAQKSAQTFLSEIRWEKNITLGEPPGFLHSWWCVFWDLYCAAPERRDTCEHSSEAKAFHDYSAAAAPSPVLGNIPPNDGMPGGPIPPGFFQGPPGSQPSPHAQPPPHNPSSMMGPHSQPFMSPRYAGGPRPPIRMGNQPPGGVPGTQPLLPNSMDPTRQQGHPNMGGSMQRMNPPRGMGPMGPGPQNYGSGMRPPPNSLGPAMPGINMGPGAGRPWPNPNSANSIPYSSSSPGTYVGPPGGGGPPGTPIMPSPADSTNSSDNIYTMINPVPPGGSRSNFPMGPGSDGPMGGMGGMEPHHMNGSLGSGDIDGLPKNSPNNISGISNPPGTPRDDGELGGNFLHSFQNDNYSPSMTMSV
UniProt P52630, sequence (P52630 whole entry, looked up): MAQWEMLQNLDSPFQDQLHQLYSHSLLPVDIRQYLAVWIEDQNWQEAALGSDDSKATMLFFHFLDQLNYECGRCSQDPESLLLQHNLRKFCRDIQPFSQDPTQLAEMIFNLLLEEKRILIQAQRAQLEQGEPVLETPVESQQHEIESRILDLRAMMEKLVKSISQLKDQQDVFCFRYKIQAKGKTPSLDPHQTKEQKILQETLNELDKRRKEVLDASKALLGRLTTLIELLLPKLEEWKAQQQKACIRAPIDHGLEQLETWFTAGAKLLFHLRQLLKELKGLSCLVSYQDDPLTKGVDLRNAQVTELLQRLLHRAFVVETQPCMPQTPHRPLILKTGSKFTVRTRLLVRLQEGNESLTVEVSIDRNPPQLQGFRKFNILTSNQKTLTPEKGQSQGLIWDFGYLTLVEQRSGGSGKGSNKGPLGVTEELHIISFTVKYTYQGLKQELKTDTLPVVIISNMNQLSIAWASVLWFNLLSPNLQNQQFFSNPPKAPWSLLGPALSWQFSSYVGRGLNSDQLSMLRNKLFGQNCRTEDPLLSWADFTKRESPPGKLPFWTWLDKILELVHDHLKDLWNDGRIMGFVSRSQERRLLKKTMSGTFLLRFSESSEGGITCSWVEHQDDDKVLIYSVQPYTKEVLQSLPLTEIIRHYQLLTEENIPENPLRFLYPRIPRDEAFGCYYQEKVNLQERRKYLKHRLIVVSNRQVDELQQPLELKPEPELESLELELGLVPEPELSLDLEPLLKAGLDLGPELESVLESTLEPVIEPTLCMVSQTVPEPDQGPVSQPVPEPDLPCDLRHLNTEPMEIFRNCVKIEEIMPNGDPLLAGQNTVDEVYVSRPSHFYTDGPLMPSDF
UniProt Q86XZ4, sequence (Q86XZ4 whole entry, looked up): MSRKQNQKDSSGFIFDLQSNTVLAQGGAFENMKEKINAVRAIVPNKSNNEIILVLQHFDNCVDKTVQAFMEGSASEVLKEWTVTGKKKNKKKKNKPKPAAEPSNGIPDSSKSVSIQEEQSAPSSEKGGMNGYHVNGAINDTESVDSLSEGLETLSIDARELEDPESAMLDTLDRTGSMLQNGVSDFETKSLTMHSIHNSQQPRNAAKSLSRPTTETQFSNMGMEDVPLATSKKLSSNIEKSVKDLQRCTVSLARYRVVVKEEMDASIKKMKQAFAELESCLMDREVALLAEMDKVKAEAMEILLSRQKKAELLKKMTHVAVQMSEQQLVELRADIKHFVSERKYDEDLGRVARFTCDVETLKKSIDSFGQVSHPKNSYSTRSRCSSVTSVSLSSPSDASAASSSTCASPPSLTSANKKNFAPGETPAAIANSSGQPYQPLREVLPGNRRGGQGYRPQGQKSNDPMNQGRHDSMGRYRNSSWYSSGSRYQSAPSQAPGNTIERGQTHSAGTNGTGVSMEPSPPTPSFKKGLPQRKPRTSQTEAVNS
UniProt Q9UNE7, sequence (Q9UNE7 whole entry, looked up): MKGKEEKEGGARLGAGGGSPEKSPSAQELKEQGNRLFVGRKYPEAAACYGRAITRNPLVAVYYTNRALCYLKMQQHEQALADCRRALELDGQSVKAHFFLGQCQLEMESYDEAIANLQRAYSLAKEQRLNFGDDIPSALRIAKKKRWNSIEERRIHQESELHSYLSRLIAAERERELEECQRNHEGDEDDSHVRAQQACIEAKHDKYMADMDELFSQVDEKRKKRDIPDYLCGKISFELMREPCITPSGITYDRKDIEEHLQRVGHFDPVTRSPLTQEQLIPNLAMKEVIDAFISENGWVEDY

log2 fold change, inactive:
SPNS1 (UniProt Q9H2V7) 0.028
SRM (UniProt P19623) 0.012
STOML2 (UniProt Q9UJZ1) -0.001
SFN (UniProt P31947) 0.008
SMC1B isoform 3 (UniProt Q8NDV3) 0.016
STK24 (UniProt B4DR80) -0.005
STAU1 (UniProt O95793) 0.007
SPATS2 (UniProt Q86XZ4) -0.03
SMC4 (UniProt Q9NTJ3) 0.003
STK38 (UniProt Q15208) 0.064
SMG6 (UniProt Q86US8) 0.082
SMARCA4 (UniProt P51532) 0.004
SSBP3 (UniProt Q9BWW4) 0.016
STAT2 (UniProt P52630) 0.025
STUB1 (UniProt Q9UNE7) 0.004
SHKBP1 (UniProt Q8TBC3) -0.011
SSB (UniProt P05455) -0.018
SMG7 (UniProt Q92540) 0.03
SMG1 (UniProt Q96Q15) 0.006
SRRT (UniProt Q9BXP5) 0.026
SHC1 isoform 6 (UniProt P29353) -0.005
SH3BGRL2 (UniProt Q9UJC5) -0.033
SP1 (UniProt P08047) -0.019
SHCBP1 (UniProt Q8NEM2) 0.026
SH3BP5L (UniProt Q7L8J4) -0.025
SYNRG (UniProt Q9UMZ2) 0.001
STK26 (UniProt Q9P289) 0.029
SMC2 (UniProt O95347) 0.025
SLC11A2 isoform 3 (UniProt P49281) -0.048
SYF2 (UniProt O95926) 0.003
SMC6 (UniProt Q96SB8) 0.012
SLC29A2 (UniProt Q14542) 0.037
SNAP23 (UniProt O00161) 0

Compound: Cn1cc(CNCC2CCN(c3ncc(C(=O)NO)cn3)CC2)c2ccccc21 [quisinostat]
Test: as above
Outline: as §1

log2 fold change, inactive:
SPNS1 (UniProt Q9H2V7) -0.039
SRM (UniProt P19623) 0.009
STOML2 (UniProt Q9UJZ1) 0.035
SFN (UniProt P31947) 0.077
SMC1B isoform 3 (UniProt Q8NDV3) 0.004
STK24 (UniProt B4DR80) -0.019
STAU1 (UniProt O95793) 0.003
SPATS2 (UniProt Q86XZ4) 0.144
SMC4 (UniProt Q9NTJ3) -0.014
STK38 (UniProt Q15208) -0.14
SMG6 (UniProt Q86US8) -0.05
SMARCA4 (UniProt P51532) -0.029
SSBP3 (UniProt Q9BWW4) 0.018
STAT2 (UniProt P52630) -0.117
STUB1 (UniProt Q9UNE7) -0.06
SHKBP1 (UniProt Q8TBC3) -0.039
